Experimental data as given in PubChem BioAssay (EPA / NIEHS).
Inconclusive results are not listed. Activity calls are given as the source filed them. The calls were made as follows: active = hit-call score of the fitted dose curve at least 0.9, where 1 is the maximum; inconclusive = response in the unintended direction; inactive = score below 0.9.

Assay: TOX21_p53_BLA_p3_viability: Viability Assessment in the Tox21 HCT-116 p53 Agonism Beta-lactamase Assay, Phase 3 (AID 2283593);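 also: cells exposed to compound for 16 h before reading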
Text: TOX21_p53_BLA_p3 is a cell-based, single-readout assay that uses HCT116, a human intestinal cell line, […] in a 1536-well plate.TOX21_p53_BLA_p3_viability is an assay readout measuring cellular ATP content and detected with CellTiter-Glo Luciferase-coupled ATP quantitation.TOX21_p53_BLA_p3_viability used a type of viability reporter where loss-of-signal activity can be used to understand changes in the cell viability. Furthermore, this assay endpoint can be referred to as a secondary readout, because this assay has produced multiple assay endpoints where this one serves a viability function. To generalize the intended target to other relatable targets, this assay endpoint is annotated to the cell cycle intended target family, where the subfamily is cytotoxicity.
Thawing Method: Place 14 mL of pre-warmed thaw medium into a 15 mL of conical tub. Remove the vial of cells to be thawed from liquid nitrogen and thaw rapidly by placing at 37C in a water bath with gentle agitation for 1-2 minutes. Decontaminate the vial by wiping with 70% ethanol before opening in a biological safety cabinet. Transfer the vial contents drop-wise into 14 mL of thaw medium in a sterile 15-mL conical tub. Centrifuge cells at 900 rpm for 4 minutes and resuspend in thaw medium. Transfer contents to the T75 tissue culture flask containing Thaw Medium and place flask in a humidified 37C/5% CO2 incubator. Switch to growth medium at first passage.Propagation Method: Aspirate medium, rinse once in DPBS, add 0.25% Trypsin/EDTA and swirl to coat the cell evenly. Add an equal volume of Growth Medium to inactivate Trypsin after 2-3 minutes incubation at 37C. Centrifuge cells at 900 rpm for 4 minutes and resuspend in growth medium. Cell should be passage or fed at least twice a week.Assay Protocol: Harvest cells from culture in growth medium and resuspend in assay medium. 2.2 Dispense 4000 cells/5 uL/well into 1536-well black/clear bottom plates using a Multidrop dispenser. After the cells were incubated at 37C for 5 hours, 23 nL of compounds dissolved in DMSO were transferred to the assay plate by a PinTool resulting in a 217-fold dilution. Incubate the plates for 16 hours at 37C, 5% CO2. Add 1 uL of 6X LiveBLAzer FRET B/G (CCF4-AM) Substrate Mixture to each well using a BioRAPTR dispenser and incubate the plates at room temperature for 2 hours. Measure fluorescence intensity at 460 and 530 nm emission and 405 nm excitation by an Envision detector. Data is expressed as the ratio of 460nm/530nm emissions. Add 4 uL of Cell-titer Glo to each well using BioRAPTR and incubate the plates at room temperature for […]. For cell viability readout that measures cytotoxicity, 4 ul/well of CellTiter-Glo reagent was added into the assay plates using a Flying Reagent Dispenser. After 30 min incubation at room temperature, the luminescence intensity in the plates was measured using a ViewLux plate reader.

Structure (SMILES) | outcome
C[C@@H](c1ncncc1F)[C@](O)(Cn1cncn1)c1ccc(F)cc1F | inactive
Cn1cnc2ncnc(N)c21 | inactive
CCOC(=O)[C@H](CCc1ccccc1)N[C@@H](C)C(=O)N1Cc2cc(OC)c(OC)cc2C[C@H]1C(=O)O | inactive
N[C@@H](C(=O)N[C@@H]1C(=O)N2C(C(=O)O)=C(Cl)CC[C@H]12)c1ccccc1 | inactive
CC(C(=O)O)c1ccc2c(c1)Cc1cccnc1O2 (stereo not given) | inactive
CCN1CCCC1CNC(=O)c1cc(S(N)(=O)=O)ccc1OC (stereo not given) | inactive
O=C1c2ccccc2C(=O)N1CO | inactive
O=C(O)CC/C=C\CC[C@@H]1[C@@H](N2CCCCC2)[C@@H](O)C[C@@H]1OCc1ccc(-c2ccccc2)cc1 | inactive
CCCCCCOC(=O)c1cccnc1 | inactive
Nc1cccc2c(=O)[nH][nH]c(=O)c12 | inactive
Oc1ccc(C(O)CNCCCCCCNCC(O)c2ccc(O)c(O)c2)cc1O (stereo not given) | inactive
CN=C(NC#N)Nc1ccc(C2=NNC(=O)CC2C)cc1 (stereo not given) | inactive
CCCCS(=O)(=O)N[C@@H](Cc1ccc(OCCCCC2CCNCC2)cc1)C(=O)O | inactive
CC(=O)CC(=O)Nc1ccc(S(=O)(=O)O)cc1 | inactive
CN1C(C(=O)Nc2ccccn2)C(=O)c2sc(Cl)cc2S1(=O)=O (stereo not given) | inactive
CCCCCCCCCCCCCC=O | inactive
CC(C)(C)CC(C)(C)c1ccc(Nc2ccc(C(C)(C)CC(C)(C)C)cc2)cc1 | inactive
C=CC(=O)NC(C)C | inactive
CCCCC(CC)COC(=O)CC#N (stereo not given) | inactive
CC1=C(/C=C/C(C)=C/C=C/C(C)=C/C=C/C=C(C)/C=C/C=C(C)/C=C/C2=C(C)C(=O)CCC2(C)C)C(C)(C)CCC1=O | inactive

Structure (SMILES) | outcome
CCC(C=O)CC | inactive
C=CCCCCCCCCCCC | inactive
CCCCOC(=O)C(=O)OCCCC | inactive
CCCCNC(=O)NCCCC | inactive
Cc1cccc(O)c1N | inactive
Nc1nc(NC2CC2)c2ncn([C@H]3C=C[C@@H](CO)C3)c2n1 | inactive
CCOC(=O)C(C)(C)C | inactive
CCCC(=O)Nc1ncnc2c1ncn2[C@@H]1O[C@@H]2COP(=O)(O)O[C@H]2[C@H]1OC(=O)CCC | inactive
Nc1cc(C(=O)O)c(O)c(S(=O)(=O)O)c1 | inactive
CCOC(=O)Nc1ccc2c(c1)N(C(=O)CCN1CCOCC1)c1ccccc1S2 | inactive
C/C=C(/CC[C@@H](C)[C@H]1CC[C@H]2C3=CC[C@H]4[C@H](C)[C@@H](O)CC[C@]4(C)[C@H]3CC[C@]12C)C(C)C | inactive
CCc1ccc(Br)cc1 | inactive
CCCCOCCOC(=O)CCCCCCCCC(=O)OCCOCCCC | inactive
C=C(C)C(=O)OCCOCC | inactive
CS(=O)(=O)CCNCc1ccc(-c2ccc3ncnc(Nc4ccc(OCc5cccc(F)c5)c(Cl)c4)c3c2)o1 | inactive
CC1(C)O[C@@H]2C[C@H]3[C@@H]4CCC5=CC(=O)CC[C@]5(C)[C@@]4(F)[C@@H](O)C[C@]3(C)[C@]2(C(=O)CCl)O1 | inactive
COc1cc(Cl)ccc1Cl | inactive
Cc1ccccc1C(=O)Nc1ccc(C(=O)N2CCCC(O)c3cc(Cl)ccc32)c(C)c1 (stereo not given) | inactive
FC(F)(F)c1ccccc1 | inactive
O=C1CC[C@@H](C(=O)N[C@H]2C[C@@H]2c2ccccc2)N1 | inactive
